Compound activity deposited in PubChem BioAssay by National Center for Advancing Translational Sciences (NCATS).
ELG1 repair inh – ELG1-dependent DNA repair inhibition; Potency, µM (doses to about 46.1 µM), for the others: at the highest dose activity change, negative = inhibition, most hits filed as inhibitors; HEK293T ELG1-luciferase reporter, luminescence, 16 h; DNA damage induced by 5-fluorouridine; actives 2.3% (n = 330,000); note: % is set by controls: 0 for no effect and ±100 for the full control effect; nearly all actives have a fitted effect of over 55% in size
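Quantitative HTS, concentration-response format. 2,000 cells/well co-treated with 5-fluorouridine and compound, 16 hr in 5% CO2 at 37 °C; ONE-Glo luminescence read after 30 min.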
SMN2 splice up – SMN2 splice variant enhancement; HEK293 SMN2-luciferase splicing reporter, luminescence, 30-36 h; Potency, µM (highest dose often 46.1 µM), for inactives: at the top dose activity change, positive = activation, usual class: activators; actives 2.8% (n = 210,000); AID 1458; note: % of control where 0% means no effect; nearly all actives have a fitted effect of over 55% in size
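HEK293 cells carry an SMN2 minigene-luciferase reporter in which exon 7 inclusion puts luciferase in frame. Cells were seeded at 2000 cells/well, attached for 10-12 hours, then exposed to compounds for 30-36 hours at 37C before ONE-Glo luminescence.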
NPC1 prom act – activators of NPC1 promoter | Huh7 NPC1 promoter luciferase reporter, 24 h | Potency, µM (doses to about 9.22 µM), for the others: top-dose activation, actives largely listed as activators | actives 2.4% (n = 320,000) | AID 485313; note: % of control where 0% means no effect; nearly all actives have a fitted effect of over 60% in size
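Luminescence read-out of NPC1 promoter-driven luciferase in stably transfected Huh7 cells; compounds delivered in DMSO and left 24 h at 37C, 5% CO2, qHTS titration format.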
Rab9 promoter act – activates the Rab9 promoter | AID 485297 | Huh7 Rab9 promoter-luciferase reporter, luminescence, 24 h | Potency, µM (doses to about 9.22 µM), inactives show at the highest dose activation, negative = inhibition, most hits filed as activators | actives 2.8% (n = 320,000); note: % of control where 0% means no effect; nearly all actives have a fitted effect of over 60% in size
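Stable Rab9-luc Huh7, 1500 cells/well, 2 h settle; cmpd in DMSO, 24 h, 37 °C/5% CO2; luciferase reagent 10 min RT; luminescence.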
FLuc counter – counter-screen for miR-21 project: firefly luciferase inhibitors or activators. P08659. purified FLuc, Km substrates, luminescence inhibition. Potency, µM (titrated, usually from 57.5 µM), for the others: at the highest dose activity change, negative = inhibition, most hits filed as inhibitors. actives 6.9% (n = 360,000);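 note: plate controls were vehicle for no effect and reference inhibitor for full effect; nearly all actives have a fitted effect of over 55% in size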
Target sequence (P08659 whole entry, looked up): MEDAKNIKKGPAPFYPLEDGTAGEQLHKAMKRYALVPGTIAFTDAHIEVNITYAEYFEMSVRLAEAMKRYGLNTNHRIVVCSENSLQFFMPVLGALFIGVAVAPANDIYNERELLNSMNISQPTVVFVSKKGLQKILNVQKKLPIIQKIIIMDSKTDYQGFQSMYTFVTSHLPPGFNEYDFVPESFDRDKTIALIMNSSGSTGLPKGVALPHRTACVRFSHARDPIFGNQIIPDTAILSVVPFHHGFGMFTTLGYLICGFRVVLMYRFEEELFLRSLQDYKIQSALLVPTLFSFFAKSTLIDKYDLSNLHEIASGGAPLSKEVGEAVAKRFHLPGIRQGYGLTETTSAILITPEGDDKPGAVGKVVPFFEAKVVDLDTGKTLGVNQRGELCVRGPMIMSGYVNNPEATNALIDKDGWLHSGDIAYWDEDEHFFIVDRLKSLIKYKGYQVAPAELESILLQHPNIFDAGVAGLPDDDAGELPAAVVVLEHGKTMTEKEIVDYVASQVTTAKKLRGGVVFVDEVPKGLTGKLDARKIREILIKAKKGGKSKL
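Biochemical qHTS of compounds, final roughly 60 µM downward over six points, against 10 nM purified firefly luciferase using Km concentrations of substrates (10 uM D-luciferin, 10 uM ATP) in Tris acetate pH 7.5 buffer; luminescence output.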
ELG1 genotox – inducers of genotoxicity in HEK293T ELG1-luciferase cells. Potency, µM (top dose mostly 46 µM), without a hit: top-dose activity change, positive = activation, hits mostly activators. HEK293T ELG1-luciferase reporter, luminescence, 16 h. actives 1.3% (n = 330,000); note: % of control where 0% means no effect; nearly all actives have a fitted effect of over 60% in size
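HEK293T cells expressing luciferase-tagged ELG1 were treated with compound or DMSO for 16 hr at 37°C. Luciferase activity was then read after 30 min with ONE-Glo at room temperature; rising signal flags genetic stress.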
* = called active by the depositor; ? = inconclusive; . = no result given; [ ] = dose if it differs, or a comment. Most compounds without a hit are left out; they make up all but 9.4% or so of the library. Calls come from the whole dose curve; as a rule, active = well fitted curve in the direction sought with a large enough effect; inconclusive = small, poorly fitted or top-dose-only effect, or another doubt; inactive = no such curve, though single readings can be large; an effect the other way counts as inactive or inconclusive. Potency is the fitted concentration of half-maximal effect.

SMILES	ELG1 repair inh	SMN2 splice up	NPC1 prom act	Rab9 promoter act	FLuc counter	ELG1 genotox
Cc1cc(Cl)c(S(=O)(=O)N2CCCC2)cc1OCC(=O)NC1CCCCC1	13µM*	-77%	0%	-10%	0%	-5%
CC1=C(C(=O)Nc2ccc(Cl)cc2)C(C(C)C)n2nc(SCc3ccc(Cl)cc3)nc2N1 (configuration not stated)	.	1%	.	.	1%	.
COc1ccc(CC(=O)Nc2sc3c(c2C(=O)Nc2cccc(C)c2)CCCCC3)cc1	.	-8%	.	.	?	.
CC(C)c1cnc2c(c1SCC(=O)c1ccccc1)c(=O)n(C)c(=O)n2C	.	.	.	.	-11%	.
COc1cc(CNn2cnnc2)ccc1OCC(=O)NC1CCCCC1	11%	-29%	1%	-28%	-1%	5%
c1ccc(Cn2ncc3c(N4CCCCC4)ncnc32)cc1	2%	-19%	8%	13%	-1%	5%
COc1cc(/C=N/NC(=O)c2cccc(NC(=O)c3ccccc3C)c2)ccc1O	-20%	.	12%	-1%	19µM*	-10%
COc1ccc2nc(NC(=O)c3ccc(NS(=O)(=O)c4cccs4)cc3)sc2c1	?	-12%	3%	-2%	4.8µM*	-2%
CC(C)c1ccc(NC(=O)Cn2cc(S(=O)(=O)Cc3ccccc3Cl)c3ccccc32)cc1	.	.	.	.	-11%	.
Clc1cccc(-n2ncc3c(N4CCCCC4)ncnc32)c1	.	.	.	.	0.43µM*	.
CC[C@H](C)C(C(=O)N1CCN(C(=O)OC(C)(C)C)CC1)n1cc(C(CC(C)C)NC(=O)OC(C)(C)C)nn1 (some centres not stated)	?	.	3%	11%	0%	-8%
Cc1noc(C)c1-c1nccc(N2CCNCC2)n1	.	14%	.	.	.	.
COc1cccc(/C=N/NC(=O)c2cccc(N3CCCC3=O)c2)c1	?	.	?	?	9.5µM*	4.1µM*
Cc1ccc(-n2c(C)cc(C(=O)COc3c(CO)cc(F)cc3CO)c2C)cc1C	?	-52%	0%	-1%	24µM*	-5%
Cc1ccc(Cl)cc1-n1c(=O)c2sc3ccccc3c2n(CC(=O)NC2CCCCC2)c1=O	.	-3%	.	.	1%	.
Cc1ccc(C(=O)CSc2nnc3ccccn23)c(C)c1	?	10µM*	2µM*	0.79µM*	2.7µM*	4.6µM*
COc1ccc(C(=O)COC(=O)c2cccc(-n3cnnn3)c2)c(OC)c1	?	.	4µM*	3.5µM*	11µM*	?
Cc1nc2sccn2c1-c1nc(-c2cc3ccccc3o2)cs1	8%	-14%	7%	-8%	?	0%
CCn1cc(C(=O)N(C)c2ccc(C(C)C)cc2)c2cc(OC)c(OC)cc2c1=O	.	-1%	.	.	-4%	.
Cc1ccc(C)c(-c2cc(C(=O)Nc3sc(C)c(C)c3C(N)=O)c3ccccc3n2)c1	18µM*	-81%	-1%	4%	-15%	-15%
Cc1ccccc1-c1nc2c3c(-c4ccccc4)c(-c4ccccc4)oc3ncn2n1	.	5%	.	.	2%	.
CC(=O)Oc1ccc(C(=O)Nc2ccccc2NC(=O)c2ccc(OC(C)=O)cc2)cc1	0%	.	1%	-6%	-1%	-3%
C/C=C1\CC2C=CC1C2 (configuration not stated)	.	-5%	.	.	.	.
O=C(N/C=C/c1ccco1)Nc1cccc(Cl)c1	25%	.	16%	19%	27µM*	-1%
Clc1ccc(CSC2=NCCN2)cc1Cl	.	-22%[9.22 µM]	.	.	.	.
O=C(/C=C\c1ccccc1OC(=O)c1ccccc1F)c1cc2ccccc2o1	?	-117%	?	?	2.1µM*	16µM*
N#Cc1cccc(NC(=O)COc2ccc(-n3ccnc3)cc2)c1	13µM*	-14%	0%	-1%	-4%	-22%
CC(=O)Nc1ccc(Nc2cc(-c3ccccc3)nc3ncnn23)cc1	2%	.	-2%	-9%	-4%	2%
CCOc1ccc(OCC)c(NC(=O)c2cc3ccccn3n2)c1	.	.	.	.	-15%	.
CCCCCCCn1c2c(c(=N)c3ccccc31)CCC2	4.1µM*	.	-40%	-46%	0%	-9%
